Screening results: PubChem, National Center for Advancing Translational Sciences (NCATS)
TDP1 block – TDP1 (human) enzyme inhibition. Q9NUW8. Potency, µM (highest dose often 130 µM), actives largely listed as inhibitors. recombinant TDP1, AlphaScreen DNA substrate cleavage. 0.28% of 350,000 active; further: nearly all actives have a fitted effect of over 40% in size
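Enzyme-compound mixtures sat 15 min at room temperature, followed by a 5 min reaction with 15 nM final substrate and 10 min with AlphaScreen beads. Recombinant human Tdp1 was used at 1 nM final.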
DT40 TDP1 CPT – growth inhibition of DT40 Tdp1-/-;hTDP1 cells with camptothecin (screen for TDP1 inhibitors); chicken DT40 Tdp1-/-;hTDP1 cells + 20 nM CPT, ATP luminescence, 48 h; Potency, µM (top dose mostly 46.2 µM), most hits filed as inhibitors; 12% of 420,000 active; further: nearly all actives have a fitted effect of over 55% in size
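Chicken DT40 Tdp1-/- cells stably complemented with human TDP1 were seeded at 400 cells/well in medium containing 20 nM camptothecin, exposed to pin-transferred compounds, and grown at 37 °C for at least 48 hr. Viability was read as ATP luminescence.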
DT40 TDP1 no CPT – qHTS for Inhibitors of human tyrosyl-DNA phosphodiesterase 1 (TDP1): qHTS in cells in absence of CPT; DT40 Tdp1-/- hTDP1 cells, no CPT, ATP luminescence, 48 h; Potency, µM (doses to about 46.2 µM), most hits filed as inhibitors; 15% of 420,000 active; further: nearly all actives have a fitted effect of over 55% in size
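Readout: luminescence from CellTiter-Glo after 30 min in the dark at RT. Cells: DT40 Tdp1-/- with stable hTDP1, 400/well. Exposure: compounds alone, ≥48 hr, 37 °C.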
VDR inh – vitamin D3 receptor (human) inhibition. Potency, µM, usual class: inhibitors. AID 504847. P11473. 0.93% of 400,000 active. VDR-SRC2-3 peptide fluorescence polarization, 2 h
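FP read-out; VDR + SRC2-3 coactivator peptide; 23 nl compound by pintool; 2 h RT incubation; reagents held at 4 deg C, protected from light.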
KAT2A inh – inhibitors of human GCN5L2 histone acetyltransferase | Q92830 | GCN5L2 HAT assay, ThioGlo1 CoA-SH fluorescence | Potency, µM (titrated, usually from 58.9 µM), actives largely listed as inhibitors | 0.21% of 390,000 active | AID 504327
Target sequence (Q92830 whole entry, looked up): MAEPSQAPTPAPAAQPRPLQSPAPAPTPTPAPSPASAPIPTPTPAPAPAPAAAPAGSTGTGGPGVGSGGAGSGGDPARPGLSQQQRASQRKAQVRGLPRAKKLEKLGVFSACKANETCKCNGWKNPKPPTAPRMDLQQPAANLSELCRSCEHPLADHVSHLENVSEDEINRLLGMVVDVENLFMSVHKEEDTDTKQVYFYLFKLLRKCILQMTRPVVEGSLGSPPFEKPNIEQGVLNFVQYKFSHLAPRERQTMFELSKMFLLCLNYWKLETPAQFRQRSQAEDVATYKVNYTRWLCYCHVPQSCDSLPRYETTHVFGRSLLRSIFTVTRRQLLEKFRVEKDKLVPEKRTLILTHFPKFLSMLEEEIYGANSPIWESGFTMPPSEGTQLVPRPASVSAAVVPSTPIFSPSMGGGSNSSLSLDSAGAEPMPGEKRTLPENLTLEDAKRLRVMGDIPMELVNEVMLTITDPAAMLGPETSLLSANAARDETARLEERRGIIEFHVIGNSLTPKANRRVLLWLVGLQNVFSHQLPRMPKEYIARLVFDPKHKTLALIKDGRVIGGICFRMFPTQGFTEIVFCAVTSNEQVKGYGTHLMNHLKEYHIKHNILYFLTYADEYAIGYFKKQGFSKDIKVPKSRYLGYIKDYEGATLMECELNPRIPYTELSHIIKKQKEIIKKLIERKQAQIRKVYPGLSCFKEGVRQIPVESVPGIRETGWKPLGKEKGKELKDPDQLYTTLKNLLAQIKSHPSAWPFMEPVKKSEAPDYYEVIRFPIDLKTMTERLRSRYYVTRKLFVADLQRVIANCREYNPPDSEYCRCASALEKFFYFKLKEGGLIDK
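GCN5L2 (20nM final) in 50mM HEPES, 0.1mM EDTA pH 7.5, 0.01% Tween-20 was preincubated 15 min at room temperature with compound, then given ThioGlo1 (50uM), H3(1-25) peptide (75uM) and acetyl-CoA (70uM); CoA-thiol fluorescence (Ex340/Em540) was read at 0 and 20 min.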
PLK1 PBD block – blocks phosphopeptide binding to human PLK1 polo-box domain; 2.8% of 360,000 active; Potency, µM, hits mostly inhibitors; P53350; Plk1 PBD binding of FITC phosphopeptide, fluorescence polarization; further: series mostly up to about 57 µM; nearly all actives have a fitted effect of over 65% in size
A number is an active result; – = inactive; ? = inconclusive; · = not tested or not shown; ! = not confirmed by another sample; [ ] = another dose, or the depositor's remark. Shown are actives, neighbours in structure and some others; about 18% of the full set was active somewhere. The call rests on the fitted dose curve; in most records, active means well fitted curve in the direction sought with a large enough effect; inconclusive means small, poorly fitted or top-dose-only effect, or another doubt; inactive means no such curve, though single readings can be large; an effect the other way counts as inactive or inconclusive.

SMILES	TDP1 block	DT40 TDP1 CPT	DT40 TDP1 no CPT	VDR inh	KAT2A inh	PLK1 PBD block
Cc1ccc(NC(=O)C(c2ccc(Cl)cc2Cl)N2CCCC2)cc1 (stereo not given)	–	23.1µM	14.6µM	–	–	–
CCOC(=O)C1(Cc2ccc(OC)cc2)CCN(C(=O)c2sc(C)nc2C)CC1	–	26µM	23µM	–	–	–
COc1ccc(COC(=O)N/N=C2/C[C@@H](O)[C@@H](O)[C@@H]3[C@@H]4C(=O)N(Cc5ccccc5)C(=O)[C@H]4CC[C@H]23)cc1	–[21 µM]	·	·	·	·	·
COc1cccc(/C=C2/C(=O)NN(c3ccc(F)cc3)C2=O)c1	·	?	–	44.7µM	–	5.32µM
COc1ccc(CCN(C)C(=O)c2cc(S(=O)(=O)N3CCCCC3)ccc2Cl)cc1OC	–	?	23µM	–	–	–
COc1cc(NC(=O)Cc2nn(C)c(=O)c3ccccc23)cc(OC)c1OC	–	?	?	–	–	–
COc1ccccc1NC(=O)CN1CCN(CC(=O)Nc2ccc3c(c2)OCO3)CC1	–	?	?	–	–	–
Cc1nc(Nc2ccc(Cl)cc2)c2nnn(Cc3ccccc3)c2n1	–	?	?	–	–	27µM
Cc1cc(C)c2c(c1)-c1c(ssc1=S)C(C)(C)N2C(=O)CN1C(=O)c2ccccc2C1=O	–	20.6µM	?	–	–	–
CCOC(=O)C1CCCN(Cc2nc(N)nc(Nc3ccc(OC)cc3)n2)C1 (stereo not given)	–	29µM	?	–	–	27µM
CC(NC(=O)Cn1cccc1C(=O)c1ccccc1)c1ccccc1 (stereo not given)	–	13µM	?	–	–	–
Cc1ccc(S(=O)(=O)N2CCN(C(=O)COC(=O)/C=C/c3ccccc3[N+](=O)[O-])CC2)c(C)c1	–	?	?	–	–	–
Cc1cc(C)nc(SCc2nnc(SCC(=O)O)n2-c2ccccc2)n1	–	–	–	–	–	–
CC1(C(=O)Nc2ccc3c(c2)OCCO3)CCN1Cc1ccc(-c2ccccn2)cc1 (stereo not given)	·	?	?	·	·	–
C/C=C(/C)C(=O)O[C@@H]1Cc2c(ccc3ccc(=O)oc23)OC1(C)C	–	?	?	–	–	–
O=C(NCc1cccs1)c1ccc(CSc2nc3cccnc3n2Cc2ccc(F)cc2)cc1	–	?	?	–	–	·
Cc1cc(C)c(S(=O)(=O)Nc2ccc(-c3ccc(N4CCCCC4)nn3)cc2)cc1C	–	8.2µM	18µM	–	–	·
CCOC(=O)CCC(=O)Nc1ccc([N+](=O)[O-])cc1C	–	–	–	–	–	–
Nc1sc(-c2ccccc2)n[n+]1Cc1cccc2cccnc12	–	?	23.1µM	–	–	–
COc1ccccc1NC(=O)c1ccc(CSc2ccccc2)o1	–	?	–	–	–	–
Cc1ccc2oc(C(=O)N(Cc3ccccc3F)C3CCS(=O)(=O)C3)c(C)c2c1 (stereo not given)	–	?	23.1µM	–	–	·
CCOc1ccc(CCNC(=O)CCCn2nc(C)c3sc4ccccc4c3c2=O)cc1OCC	–	23.1µM	18.4µM	–	–	·
CCN(CC)CCOc1ccc(Br)cc1	–	–	–	–	–	–
O=C(Nc1nc(-c2ccccn2)cs1)c1ncc(Cl)c(Cl)c1Cl	–	–	3.26µM	–	–	–
O=C(CSc1ncn[nH]1)c1ccccc1	–	–	–	?	?	23.8µM
SMILES	TDP1 block	DT40 TDP1 CPT	DT40 TDP1 no CPT	VDR inh	KAT2A inh	PLK1 PBD block
O=C(Oc1ccccc1)c1cccc(C(=O)Oc2ccccc2)c1	·	–	–	·	·	·
O=C(COc1cc(O)c2c(=O)c3ccccc3oc2c1)OCc1ccccc1	–	–	–	–	–	–
O=C(c1[nH]c(C(F)(F)F)nc1-c1ccccc1)N1CCOCC1	·	–	–	·	·	–
CN1C(=O)C2(OCC(C)([N+](=O)[O-])CO2)c2ccccc21 (stereo not given)	·	–	–	–	–	–
COc1ccccc1Cc1nc2ccccc2[nH]c1=O	–	–	–	–	–	·
COCCCNc1ccn2nc(-c3ccc(OCCN4CCOCC4)cc3)cc2n1	·	?	11.6µM	·	·	–
COc1ccc(OCCn2c(CCNC(=O)C3CCCCC3)nc3ccccc32)cc1	–	?	13µM	–	·	·
C=C/C1=C/Cc2ccccc2C(C[N+](=O)[O-])C(C(=O)OC)(C(=O)OC)C1 (stereo not given)	–[21 µM]	·	·	·	·	·
O=C(Nc1ccc(NC(=O)c2ccccc2)nc1)c1ccncc1	–	?	?	?	–	17µM
COC(=O)[C@@H]1C[C@@]2(O)[C@@H](O)[C@@H](O)[C@@H](O)C[C@H]2N1Cc1ccc(C(C)(C)C)cc1	–	·	·	·	·	·
O=C(C[C@H]1C/C=C\CC[C@@H](Cc2ccc(F)cc2)C(=O)O[C@@H](c2ccccc2)CNC1=O)N[C@H](CO)Cc1ccccc1	–	18µM	?	–	–	–
COc1ccc(OC)c(CCNC(=O)Cn2ncc3c([nH]c4ccccc43)c2=O)c1	–	–	–	–	–	·
COc1ccc(NC(=O)c2cnn(-c3ccccc3)c2C)cc1OC	–	–	?	–	–	–
COc1ccc(NC(=O)C2CCCCN2S(=O)(=O)c2ccccc2)cc1S(=O)(=O)N1CCOCC1 (stereo not given)	·	–	–	–	·	–
COc1cccc(CNc2nc3cc(-c4ccccc4)sc3c(=O)n2C)c1	·	?	?	·	·	–
Nc1nonc1-n1nnc(C(=O)N/N=C/c2ccccc2Cl)c1COc1ccc(F)cc1	–	–	?	–	–	–
NC(c1csc(Nc2ccc(C(=O)c3ccccc3)cc2)n1)C1CCCCC1 (stereo not given)	·	?	?	·	·	–
O=C1CNc2ccc(C(=O)N3CCN(c4ccccn4)CC3)cc2N1	–	?	?	–	–	23.8µM
COc1nc(NCCO)nc(Nc2ccccc2F)n1	–	–	–	–	–	27µM
CC(=O)Nc1ccc(SCCN2CCN(CCc3ccccc3)CCC2=O)cc1	–	·	·	18µM	·	·
CCOC(=O)Cn1c(=O)n(CC2CCCO2)c2nc(-c3ccc(CC)cc3)nc(C(N)=O)c21 (stereo not given)	–	·	·	–	–	·
C(=C1c2ccccc2-c2ccccc21)c1ccccn1	·	?	13µM	–	·	–
